Laboratory results: PubChem BioAssay
Activity calls are given as the source filed them.

How the values were obtained:
[1] = system: Wnt5a (protein binding on small-molecule microarray); test: Wnt5a binders on small-molecule microarray, primary screen, biophysical, 635/667 nm fluorescence (AID 1142); settings: 635 nm fluorescence, higher = more signal;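 note: fluorescence read at 667 nm with signal to noise per printed feature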
[2] = cell viability in Huh7 cells, primary screen, cytotoxicity control for HCV replication inhibitor project, CellTiter-Glo luminescence, basal, 48 h (AID 1143); settings: Huh7 HCV replicon, higher = more signal, called active from +8 up or from −8 down;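 note: Huh7 hepatoma cells carrying a hepatitis C replication reporter with no stimulus; test concentration not given here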
[3] = CREB reporter modulators without forskolin, primary screen, cell-based, PC12, CRE-LacZ reporter, unstimulated (AID 1145); settings: no forskolin, luminescence, 4.5 h, higher = more signal, called active from +8 up or from −8 down
[4] = CREB reporter modulators under forskolin, primary screen, cell-based, PC12, CRE-LacZ reporter, forskolin-stimulated (AID 1146); settings: luminescence, 4.5 h, higher = more signal, called active from +8 up or from −8 down;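 note: PC12 cells with 6xCRE LacZ reporter stimulated by forskolin 10 µM; beta-galactosidase reporter signal reflecting CREB driven transcription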
[5] = target: Streptavidin (Streptomyces avidinii) (UniProt P22629); test: streptavidin binders on small-molecule microarray, primary screen, artefact control for SMM compound annotation, biophysical, 635/667 nm fluorescence (AID 1147); settings: streptavidin binding, higher = more signal;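 note: signal reflects streptavidin binding to arrayed compounds as a control protein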
Streptavidin (Streptomyces avidinii), sequence (P22629 whole entry, looked up): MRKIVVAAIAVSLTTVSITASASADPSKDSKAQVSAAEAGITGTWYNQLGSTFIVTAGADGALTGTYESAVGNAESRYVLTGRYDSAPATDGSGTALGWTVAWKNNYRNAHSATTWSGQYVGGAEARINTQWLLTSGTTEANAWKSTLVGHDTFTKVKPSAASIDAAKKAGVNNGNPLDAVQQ

[6] = small-molecule binders of probe aInhba, primary screen, biochemical, small-molecule microarray, 635/667 nm fluorescence (AID 1148); settings: higher = more signal;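 note: score merges 667nm spot fluorescence with signal-to-noise for antibody binding to printed compounds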
[7] = target: Torsin-1A (Homo sapiens) (UniProt O14656); test: torsin A binders from cell lysate, primary screen, small-molecule microarray, wild-type, 635/667 nm (AID 1149); settings: COS7 hTOR1A-WT lysate, 635 nm fluorescence, higher = more signal
Torsin-1A (Homo sapiens), sequence (O14656 whole entry, looked up): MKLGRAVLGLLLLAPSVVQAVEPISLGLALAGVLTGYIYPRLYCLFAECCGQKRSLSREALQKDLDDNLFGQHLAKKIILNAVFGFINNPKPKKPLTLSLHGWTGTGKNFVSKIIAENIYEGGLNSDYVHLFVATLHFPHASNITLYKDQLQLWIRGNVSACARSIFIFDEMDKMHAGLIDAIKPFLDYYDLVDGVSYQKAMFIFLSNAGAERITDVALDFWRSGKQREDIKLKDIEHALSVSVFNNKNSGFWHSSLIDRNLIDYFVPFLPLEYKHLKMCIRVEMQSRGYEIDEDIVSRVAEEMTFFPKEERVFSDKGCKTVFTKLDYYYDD

[8] = target: Torsin-1A (Homo sapiens) (UniProt O14656); test: small-molecule binders of mutant TOR1A in lysate, primary screen, cell lysate, small-molecule microarray, COS7 lysate, 635/667 nm fluorescence (AID 1150); settings: COS7 hTOR1A mutant lysate, 635 nm fluorescence, higher = more signal;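 note: score pools 667 nm emission and signal to noise measuring lysate protein binding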
[9] = system: Sonic hedgehog protein (Shh); test: small-molecule binders of Shh protein, primary screen, biochemical, small-molecule microarray, 635/667 nm fluorescence (AID 1151); settings: small-molecule microarray binding, 635 nm fluorescence; higher = more signal;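 note: Shh protein binding to compounds spotted on small-molecule microarray slides; score combines spot fluorescence intensity with signal-to-noise across triplicate slides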
[10] = E. coli DRC41 culture turbidity changes, primary screen, E. coli filamentation inducer project, strain DRC41, OD650, 48 h (AID 1152);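 note: E. coli MC1000 strain DRC41 lacking acrAB efflux pump and sulA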; settings: E. coli DRC41 (acrAB sulA), higher = more signal, called active from +8 up or from −8 down
[11] = small-molecule binders of probe aLefty1, primary screen, biochemical, small-molecule microarray, 635/667 nm fluorescence (AID 1153); settings: higher = more signal;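 note: score merges spot fluorescence with signal-to-noise ratio from the scanned slide images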
[12] = PSAC antagonists in infected red cells, primary screen, cell-based, P. falciparum Indochina, OD700, 1 h (AID 1154); settings: P. falciparum Indochina infected RBC osmotic lysis, higher = more signal, called active from +8 up or from −8 down
[13] = PSAC antagonists in infected red cells, primary screen, cell-based, P. falciparum Indochina, OD700, 2 h (AID 1155);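 note: lysis reports solute entry through the parasite surface anion channel PSAC; channel blockers reduce lysis of infected cells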; settings: P. falciparum Indochina infected erythrocytes, osmotic lysis OD700; higher = more signal, called active from +8 up or from −8 down
[14] = osmotic lysis modulators in infected erythrocytes, primary screen, PSAC antagonist project, cell-based, P. falciparum Indochina, OD700, 3 h (AID 1156); settings: higher = more signal, called active from +8 up or from −8 down
[15] = PSAC antagonists in infected red cells, primary screen, cell-based, P. falciparum Indochina, OD700, 18 h (AID 1157); settings: P. falciparum Indochina infected erythrocytes, osmotic lysis OD700, 18 h; higher = more signal, called active from +8 up or from −8 down
[16] = modulators of S6 phosphorylation in cells, primary screen, cell-based, A549, cytoblot, luminescence, serum-stimulated (AID 1158); settings: A549 phospho-S6 cytoblot, 5 h, higher = more signal;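 note: serum-stimulated A549 lung adenocarcinoma cells; signal is phosphorylated S6 detected by cytoblot immunostaining with HRP secondary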
[17] = target: NADPH oxidase 2 (Homo sapiens) (UniProt P04839); test: NOX2-dependent H2O2 signal modulators, primary screen, NOX inhibitor project, cell-based, HEK293-NOX2, PMA-stimulated, Amplex Red fluorescence (AID 1159); settings: 45 min, higher = more signal, called active from +8 up or from −8 down; note: test concentration not given here
NADPH oxidase 2 (Homo sapiens), sequence (P04839 whole entry, looked up): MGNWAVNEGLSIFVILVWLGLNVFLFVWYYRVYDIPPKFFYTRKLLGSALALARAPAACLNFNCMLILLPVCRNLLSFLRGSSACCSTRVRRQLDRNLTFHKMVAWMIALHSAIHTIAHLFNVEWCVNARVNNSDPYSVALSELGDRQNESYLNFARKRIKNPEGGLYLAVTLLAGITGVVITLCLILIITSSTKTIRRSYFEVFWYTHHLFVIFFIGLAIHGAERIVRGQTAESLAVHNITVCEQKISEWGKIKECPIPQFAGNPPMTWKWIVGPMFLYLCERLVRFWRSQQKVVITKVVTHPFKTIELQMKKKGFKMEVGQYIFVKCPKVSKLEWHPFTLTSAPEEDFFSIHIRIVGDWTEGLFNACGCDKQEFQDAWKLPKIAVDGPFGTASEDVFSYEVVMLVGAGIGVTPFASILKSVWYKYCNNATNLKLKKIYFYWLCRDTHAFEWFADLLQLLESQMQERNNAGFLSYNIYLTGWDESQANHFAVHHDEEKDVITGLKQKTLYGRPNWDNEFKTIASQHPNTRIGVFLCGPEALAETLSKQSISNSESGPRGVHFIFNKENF

[18] = target: NADPH oxidase 4 (Homo sapiens) (UniProt Q9NPH5); test: NOX4-dependent H2O2 signal modulators, primary screen, NOX inhibitor project, cell-based, HEK293-NOX4, tetracycline-induced, Amplex Red fluorescence (AID 1160); settings: 45 min, higher = more signal, called active from +8 up or from −8 down
NADPH oxidase 4 (Homo sapiens), sequence (Q9NPH5 whole entry, looked up): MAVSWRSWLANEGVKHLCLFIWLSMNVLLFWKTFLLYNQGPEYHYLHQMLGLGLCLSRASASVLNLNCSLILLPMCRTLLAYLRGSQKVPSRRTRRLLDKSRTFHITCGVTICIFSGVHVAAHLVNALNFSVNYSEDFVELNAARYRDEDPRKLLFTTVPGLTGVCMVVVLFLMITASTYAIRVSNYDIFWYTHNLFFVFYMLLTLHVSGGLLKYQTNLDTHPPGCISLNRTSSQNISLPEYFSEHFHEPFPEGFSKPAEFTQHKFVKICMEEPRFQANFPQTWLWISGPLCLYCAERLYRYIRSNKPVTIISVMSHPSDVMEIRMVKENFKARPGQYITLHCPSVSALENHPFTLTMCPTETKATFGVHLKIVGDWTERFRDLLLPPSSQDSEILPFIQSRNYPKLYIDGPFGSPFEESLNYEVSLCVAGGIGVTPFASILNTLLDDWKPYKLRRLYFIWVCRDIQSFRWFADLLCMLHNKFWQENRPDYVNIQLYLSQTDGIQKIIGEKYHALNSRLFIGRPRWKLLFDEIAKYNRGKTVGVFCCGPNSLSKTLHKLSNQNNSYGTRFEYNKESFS

[19] = target: NADPH oxidase 5 (Homo sapiens) (UniProt Q96PH1); test: NOX5-dependent H2O2 signal modulators, primary screen, NOX inhibitor project, cell-based, HEK293-NOX5, Amplex Red fluorescence (AID 1161); settings: HEK293-NOX5, ionomycin, 45 min, higher = more signal
NADPH oxidase 5 (Homo sapiens), sequence (Q96PH1 whole entry, looked up): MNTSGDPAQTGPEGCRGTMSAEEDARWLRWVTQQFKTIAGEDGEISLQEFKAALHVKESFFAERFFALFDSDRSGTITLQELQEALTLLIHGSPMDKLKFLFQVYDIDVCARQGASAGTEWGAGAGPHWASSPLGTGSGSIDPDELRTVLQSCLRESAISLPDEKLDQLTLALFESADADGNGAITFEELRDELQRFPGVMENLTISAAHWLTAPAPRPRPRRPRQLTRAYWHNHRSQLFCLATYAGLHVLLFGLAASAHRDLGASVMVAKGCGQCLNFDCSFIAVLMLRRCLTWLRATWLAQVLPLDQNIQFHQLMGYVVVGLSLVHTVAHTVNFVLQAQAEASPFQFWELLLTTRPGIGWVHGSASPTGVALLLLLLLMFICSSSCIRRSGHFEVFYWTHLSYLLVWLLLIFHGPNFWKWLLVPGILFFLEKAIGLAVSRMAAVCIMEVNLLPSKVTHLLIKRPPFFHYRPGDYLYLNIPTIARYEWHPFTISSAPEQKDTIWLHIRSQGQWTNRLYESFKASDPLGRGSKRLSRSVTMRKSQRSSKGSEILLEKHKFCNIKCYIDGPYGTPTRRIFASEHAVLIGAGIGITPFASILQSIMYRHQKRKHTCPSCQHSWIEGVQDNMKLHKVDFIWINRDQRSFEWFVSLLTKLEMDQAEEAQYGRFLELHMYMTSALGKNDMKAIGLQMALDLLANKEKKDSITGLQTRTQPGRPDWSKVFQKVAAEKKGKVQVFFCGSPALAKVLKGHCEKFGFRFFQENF

[20] = A549 cell viability effects, profiling panel, calcein-AM fluorescence, 48 h, basal (AID 1162); settings: higher = more signal; note: test concentration not given here

SMILES	composite z-score [1]	z-score [2]	z-score [3]	z-score [4]	composite z-score [5]	composite z-score [6]	composite z-score [7]	composite z-score [8]	composite z-score [9]	z-score [10]	composite z-score [11]	z-score [12]	z-score [13]	z-score [14]	z-score [15]	z-score [16]	z-score [17]	z-score [18]	z-score [19]	z-score [20]
CC(=O)OC(C/C=C\B1OC(C)(C)C(C)(C)O1)c1ccccc1 (stereo not given)	-0.115	-3.4 (inactive)	3.04 (inactive)	-2.27 (inactive)	-0.748	-0.284	-0.611	0.301	-0.236	-2.2 (inactive)	-0.147	0.344 (inactive)	-0.832 (inactive)	-0.628 (inactive)	-1.04 (inactive)	3.07	-0.889 (inactive)	0.478 (inactive)	-2.94	2.43
C#CCOc1ccc(C[C@H]2C(=O)O[C@H](Cc3ccccc3)[C@H](/C=C/C3CC3)N2CC#C)cc1	-0.245	-2.48 (inactive)	-0.414 (inactive)	0.741 (inactive)	-0.0298	-0.183	0.498	0.212	0.145	2.04 (inactive)	-0.279	0.57 (inactive)	-0.251 (inactive)	-0.372 (inactive)	-0.383 (inactive)	0.242	-0.21 (inactive)	0.764 (inactive)	-1.52	-0.743
CCN(CC)c1ccc(N2CC=CC34O[C@@H]5C=CCOC(=O)[C@@H]5[C@H]3C(=O)N(C(CO)C(C)C)[C@@H]4C2=O)cc1 (stereo not given in full)	-0.191	-0.524 (inactive)	0.471 (inactive)	0.6 (inactive)	-0.258	-0.391	-0.156	-0.701	0.0806	1.38 (inactive)	0.189	-0.185 (inactive)	-0.262 (inactive)	1.21 (inactive)	0.135 (inactive)	-0.369	0.787 (inactive)	0.196 (inactive)	1.23	-0.0755
C=CCNC(=O)[C@H]1[C@@H]2C(=O)O[C@@H](c3ccccc3)[C@@H](c3ccccc3)N2[C@@H](c2ccc(OCCO)cc2)[C@]12C(=O)Nc1ccc(C#CCCO)cc12	-0.09	-2.34 (inactive)	0.0384 (inactive)	0.8 (inactive)	-0.0494	-0.0639	0.234	0.21	1.06	2.32 (inactive)	0.0793	4.5 (inactive)	-0.407 (inactive)	-0.144 (inactive)	-2.03 (inactive)	2.16	2.4 (inactive)	1.18 (inactive)	0.572	0.109
O=C(NC1CC1)[C@@H]1c2ccccc2C(=O)N(Cc2ccccc2C(F)(F)F)[C@H]1c1ccc(CO)cc1	0.312	-0.568 (inactive)	-0.0512 (inactive)	-1.37 (inactive)	-0.47	0.0439	0.504	0.723	0.732	1.48 (inactive)	0.106	2.17 (inactive)	0.721 (inactive)	-0.335 (inactive)	0.106 (inactive)	0.152	0.583 (inactive)	0.647 (inactive)	1.26	1.88
O=C(NO)[C@]1(Cc2ccccc2)N=C(c2ccc(OCCCO)cc2)O[C@@H]1c1ccccc1	-0.229	-1.7 (inactive)	3.01 (inactive)	-1.91 (inactive)	-0.585	-0.0782	-0.427	0.411	-0.351	3.88 (inactive)	0.0278	15 (active)	0.971 (inactive)	-0.479 (inactive)	-0.21 (inactive)	2.81	0.709 (inactive)	0.551 (inactive)	2.06	1.86
COc1ccc([Si](C)(C)[C@H]2[C@H](CC(=O)N(CCO)Cc3ccccc3)O[C@@]3(C(=O)N(Cc4ccc(N5CCOC5=O)cc4)c4ccccc43)[C@@H]2C)cc1	-0.0226	-2.42 (inactive)	1.05 (inactive)	-0.871 (inactive)	0.295	0.0111	0.442	0.0957	1.73	1.22 (inactive)	-0.123	25.1 (active)	14.5 (active)	-0.084 (inactive)	2.17 (inactive)	-0.141	0.815 (inactive)	-0.23 (inactive)	1.34	-0.832
COc1ccc(CCNC(=O)[C@@]2(Sc3ccc(C)cc3)CC(=O)N(Cc3ccccc3)[C@@H]2c2ccc(CO)cc2I)cc1	-0.221	-1.9 (inactive)	1.13 (inactive)	1.72 (inactive)	-0.225	-0.24	0.272	0.192	-0.631	1.15 (inactive)	-0.321	12.6 (active)	1.57 (inactive)	0.0585 (inactive)	0.572 (inactive)	-0.262	1.82 (inactive)	-1.14 (inactive)	1.78	0.648
